FLuc modulator – qHTS profiling assay for firefly luciferase inhibitor/activator using purifed enzyme and Km concentrations of substrates (counterscreen for miR-21 project); Luciferin 4-monooxygenase (Photinus pyralis), P08659; Potency, µM (titrated, usually from 57.5 µM), inactives show top-dose activity change, negative = inhibition, usual class: inhibitors; purified FLuc, Km substrates, luminescence inhibition; hit rate 6.9% among 360,000;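 also: plate controls were vehicle for no effect and reference inhibitor for full effect; nearly all actives have a fitted effect of over 55% in size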
Target sequence (P08659 whole entry, looked up): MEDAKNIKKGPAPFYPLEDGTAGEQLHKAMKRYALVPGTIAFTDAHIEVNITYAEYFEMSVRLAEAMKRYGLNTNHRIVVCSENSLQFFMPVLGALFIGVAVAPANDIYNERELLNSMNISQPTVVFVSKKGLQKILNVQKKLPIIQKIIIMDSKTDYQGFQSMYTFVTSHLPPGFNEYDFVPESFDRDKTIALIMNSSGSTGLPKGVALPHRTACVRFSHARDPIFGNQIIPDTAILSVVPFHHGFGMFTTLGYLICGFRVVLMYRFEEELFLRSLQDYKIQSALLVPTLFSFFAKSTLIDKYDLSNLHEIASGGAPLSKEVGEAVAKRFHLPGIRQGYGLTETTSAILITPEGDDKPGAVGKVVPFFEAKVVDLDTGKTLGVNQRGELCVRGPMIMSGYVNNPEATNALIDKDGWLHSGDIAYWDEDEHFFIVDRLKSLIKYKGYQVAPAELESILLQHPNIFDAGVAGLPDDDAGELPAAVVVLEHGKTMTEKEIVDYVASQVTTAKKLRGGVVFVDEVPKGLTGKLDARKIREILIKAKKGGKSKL
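Purified P. pyralis luciferase, 10 nM final, with Km-level 10 uM D-luciferin and 10 uM ATP in 50 mM Tris acetate pH 7.5, 10 mM Mg acetate, 0.01% Tween-20, 0.05% BSA; 6-point qHTS titration about 60 µM downward; luminescence read.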
ELG1 genotoxic – qHTS screen for small molecules that induce genotoxicity in human embryonic kidney (HEK293T) cells expressing luciferase-tagged ELG1; HEK293T ELG1-luciferase reporter, luminescence, 16 h; Potency, µM (doses to about 46 µM), inactives show at the top dose activity change, positive = activation, actives largely listed as activators; hit rate 1.3% among 330,000; AID 504466, 2011; also: % of control where 0% means no effect; nearly all actives have a fitted effect of over 60% in size
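HEK293T cells expressing luciferase-tagged ELG1 were treated with compound or DMSO for 16 hr at 37°C. Luciferase activity was then read after 30 min with ONE-Glo at room temperature; rising signal flags genetic stress.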
SMN2 splice enh – qHTS Assay for Enhancers of SMN2 Splice Variant Expression; HEK293 SMN2-luciferase splicing reporter, luminescence, 30-36 h; Potency, µM (doses to about 46.1 µM), for the others: top-dose activity change, positive = activation, hits mostly activators; hit rate 2.8% among 210,000; also: % of control where 0% means no effect; nearly all actives have a fitted effect of over 55% in size
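HEK293 cells carry an SMN2 […]–luciferase reporter in which exon 7 inclusion puts luciferase in frame. Cells were plated 10-12 h before compound addition, then incubated 30-36 h at 37C. ONE-Glo luminescence was read; sodium butyrate at 4.5 mM final served as control.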
Rab9 prom act – qHTS Assay for Rab9 Promoter Activators; Huh7 Rab9 promoter-luciferase reporter, luminescence, 24 h; Potency, µM (top dose mostly 9.22 µM), for the others: top-dose activation, negative = inhibition, actives largely listed as activators; hit rate 2.8% among 320,000; AID 485297, 2010; also: % of control where 0% means no effect; nearly all actives have a fitted effect of over 60% in size
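Luciferase signal after 10 min detection reagent at ambient indicates Rab9 promoter upregulation; stably transfected Huh7 cells were treated 24 h with compound in DMSO at 37 °C, 5% CO2.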
NPC1 promoter act – qHTS Assay for NPC1 Promoter Activators | hit rate 2.4% among 320,000 | Huh7 NPC1 promoter luciferase reporter, 24 h | Potency, µM (top dose mostly 9.22 µM), for the others: at the highest dose activation, usual class: activators; also: % of control where 0% means no effect; nearly all actives have a fitted effect of over 60% in size
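Luminescence from an NPC1 promoter-driven luciferase reporter in stably transfected Huh7 cells was measured after 24 h compound treatment at 37 °C, followed by 10 min ambient incubation with luciferase detection reagent.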
* marks the source's active call; other numbers are inactive results; [ ] = another dose, or the depositor's remark. An excerpt weighted towards active compounds, which were near 7.5% of everything screened. Calls follow the shape of the dose curve; as a rule, active = well fitted curve in the direction sought with a large enough effect; inconclusive = small, poorly fitted or top-dose-only effect, or another doubt; inactive = no such curve, though single readings can be large; an effect the other way counts as inactive or inconclusive. Potency is read from the fitted curve at half-maximal effect.

Results for Cc1cnc(C(=O)OCC(=O)c2cc(C)n(C)c2C)cn1 ?
FLuc modulator: -15%; ELG1 genotoxic: 2%; SMN2 splice enh: 5%; Rab9 prom act: 4%; NPC1 promoter act: -2%

What do the screens show for `CC(C)(CO)NC(=O)C12CC3CC(CC(Br)(C3)C1)C2`?
FLuc modulator: -2%; ELG1 genotoxic: 0%; Rab9 prom act: -1%; NPC1 promoter act: 2%

Results for Cc1ccc(NC(=O)CCc2c(C)nn(-c3ccc(N4CCCCC4)nn3)c2C)cc1 ?
FLuc modulator: 11µM*; ELG1 genotoxic: 10%[9.26 µM]; Rab9 prom act: inconclusive; NPC1 promoter act: 1.6µM*

Results for COc1ccc(Cn2c(C3CC3)nc3ccc(NC(C)=O)cc3c2=O)cc1 ?
FLuc modulator: 11µM*; ELG1 genotoxic: inconclusive; SMN2 splice enh: 11µM*; Rab9 prom act: 1.6µM*; NPC1 promoter act: 2.2µM*

Results for Cc1ccccc1-n1c(C)nnc1SCc1nc2ccccc2s1 ?
FLuc modulator: 4.8µM*; ELG1 genotoxic: inconclusive; SMN2 splice enh: 2%; Rab9 prom act: 28%; NPC1 promoter act: 15%

How did COc1cc(OC)c(OC)cc1/C=N/NC(=O)c1ccc2nc[nH]c2c1 do in these assays?
FLuc modulator: 11µM*; ELG1 genotoxic: -3%; Rab9 prom act: 4%; NPC1 promoter act: -1%

What do the screens show for `Cc1ccc(NC(=S)N2CCOCC2)cc1`?
FLuc modulator: inconclusive; ELG1 genotoxic: 0%; SMN2 splice enh: 14%; Rab9 prom act: 2%; NPC1 promoter act: -1%

Results for COc1ccccc1Cn1c(=S)[nH]c2ccc(F)cc2c1=O ?
FLuc modulator: -1%; ELG1 genotoxic: -1%; Rab9 prom act: 3%; NPC1 promoter act: -2%

Results for O=C(Nc1ccc2c(c1)OCCO2)C1CC1c1ccccc1 (stereo unspecified) ?
FLuc modulator: 9.5µM*; ELG1 genotoxic: inconclusive; SMN2 splice enh: 11µM*; Rab9 prom act: 4µM*; NPC1 promoter act: inconclusive

What do the screens show for `Cc1nc2cc(NC(=O)c3ccc(S(=O)(=O)N(C)c4ccccc4)cc3)ccc2o1`?
FLuc modulator: 17µM*; ELG1 genotoxic: -42%; Rab9 prom act: -9%; NPC1 promoter act: 0%

How did Cc1cccc(C(=O)Nc2ccccc2C(=O)Nc2ccc(C(=O)O)cc2)c1 do in these assays?
FLuc modulator: 6.7µM*; ELG1 genotoxic: 9%; Rab9 prom act: 9%; NPC1 promoter act: -3%

How did COc1cccc(C(=O)Nc2ccc3c(c2)C(=O)N(CCC(=O)O)C3=O)c1 do in these assays?
FLuc modulator: 17µM*; ELG1 genotoxic: 2%; SMN2 splice enh: 9%; Rab9 prom act: -11%; NPC1 promoter act: -10%

How did Cc1ccc2nc(SCC(=O)Nc3nnc(SCC(N)=O)s3)[nH]c2c1 do in these assays?
FLuc modulator: 17µM*; ELG1 genotoxic: 0%; SMN2 splice enh: -1%; Rab9 prom act: -1%; NPC1 promoter act: -1%

How did CCCSc1nc2sc3c(c2c(=O)n1-c1ccc(C)c(Cl)c1)CCN(C(C)=O)C3 do in these assays?
FLuc modulator: 1%; SMN2 splice enh: -10%

What do the screens show for `O=C(NC(=S)NCc1ccco1)c1ccccc1`?
FLuc modulator: -15%; ELG1 genotoxic: 0%; Rab9 prom act: 0%; NPC1 promoter act: 27%

How did COc1ccc(-c2csc3nc[nH]c(=O)c23)cc1OC do in these assays?
FLuc modulator: -3%; ELG1 genotoxic: 0%; Rab9 prom act: 7%[1.84 µM]; NPC1 promoter act: -1%

Results for CCn1c(C)cc(/C=C2/SC(=S)NC2=O)c1C ?
FLuc modulator: 4.8µM*; ELG1 genotoxic: inconclusive; SMN2 splice enh: inconclusive; Rab9 prom act: inconclusive; NPC1 promoter act: inconclusive

What do the screens show for `O=C(NCC1CCN(Cc2ccc(F)cc2)CC1)Nc1cc(F)ccc1F`?
FLuc modulator: 1%; ELG1 genotoxic: -1%; Rab9 prom act: -5%; NPC1 promoter act: 10%

Results for Cc1ccc(C(=O)N/N=C/c2cccc(OC(=O)/C=C/c3ccco3)c2)cn1 ?
FLuc modulator: 12µM*; ELG1 genotoxic: 9%; Rab9 prom act: -1%; NPC1 promoter act: 2%

What do the screens show for `CCCC(=O)N/C(N)=N/c1nc(C)c2cc(C)ccc2n1`?
FLuc modulator: 17µM*; ELG1 genotoxic: 5%; Rab9 prom act: 23%; NPC1 promoter act: -9%

What do the screens show for `COc1cccc(NC(=O)Nc2ccc3nc(C)c(C)nc3c2)c1`?
FLuc modulator: inconclusive; ELG1 genotoxic: -7%; Rab9 prom act: 26%; NPC1 promoter act: 23%

What do the screens show for `Cc1csc(NC(=O)c2sccc2C)n1`?
FLuc modulator: 11µM*; ELG1 genotoxic: inconclusive; Rab9 prom act: 0.89µM*; NPC1 promoter act: 1.8µM*

Results for COc1ccc(C(OCC(O)CN2CCC(O)CC2)c2ccc(OC)cc2)cc1 (stereo unspecified) ?
FLuc modulator: 2%; ELG1 genotoxic: 6%; Rab9 prom act: 1%; NPC1 promoter act: 1%

How did O=C(c1cccc(F)c1)N1CCC2(CCN(Cc3cc(C(F)(F)F)cc(C(F)(F)F)c3)CC2)CC1 do in these assays?
SMN2 splice enh: -16%

Results for COc1ccc(CCN2C(=O)CSC2=Nc2ccc(C(C)C)cc2)cc1OC ?
FLuc modulator: 0%; ELG1 genotoxic: -7%; Rab9 prom act: -34%; NPC1 promoter act: -27%

Results for CC(=O)c1ccc(OCc2cc(C(=O)N3CC[C@@H]4CCCC[C@H]4C3)no2)cc1 ?
FLuc modulator: 9.5µM*; ELG1 genotoxic: inconclusive; Rab9 prom act: 2µM*; NPC1 promoter act: 2.5µM*

How did CNc1cnn(-c2ccc(C)cc2)c(=O)c1Sc1ccc(C)cc1 do in these assays?
FLuc modulator: -1%; ELG1 genotoxic: 2%; SMN2 splice enh: 8%; Rab9 prom act: 1%; NPC1 promoter act: 0%

How did NS(=O)(=O)c1ccc(NC(=S)NC(=O)c2ccc3c(c2)OCO3)cc1 do in these assays?
FLuc modulator: -2%; ELG1 genotoxic: 6%; SMN2 splice enh: 3%; Rab9 prom act: inconclusive; NPC1 promoter act: 14%

Results for COc1ccccc1N=CC=C1OC(C)(C)C(C)(C)O1 ?
FLuc modulator: -1%; ELG1 genotoxic: 2%; SMN2 splice enh: 10%; Rab9 prom act: -1%; NPC1 promoter act: -8%
